Drawing on PubChem BioAssay, this text covers composite z-score and z-score for five molecules.

Active and inactive are the calls of the source. Unless noted, the rule behind the calls is not given here.

Assay [1] in a line: anti-His antibody binders, primary screen, artefact control for SMM control protein annotation, biochemical, small-molecule microarray, 635 nm fluorescence (AID 1128).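 Note: score merges feature fluorescence with signal-to-noise for each printed compound spot.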 The following applies: anti-His Alexa647 antibody binding, higher = more signal.
In assay [2] the test system is Human papillomavirus type 1a E7 protein (residues 1-88). Description: HPV1a E7 small-molecule binders, primary screen, biochemical, small-molecule microarray, residues 1-88, 635 nm (AID 1129). Conditions: small-molecule microarray binding, fluorescence 635 nm; higher = more signal.
Assay [3] has as its target Focal adhesion kinase 1 (Homo sapiens) (UniProt Q05397). Description: small-molecule microarray binders of FAK, primary screen, biochemical, 635/667 nm fluorescence, BSA, DTT (AID 1130).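 Note: composite of spot emission at 667 nm and signal to noise over triplicate slides.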 The following applies: PTK2 binding, 635 nm fluorescence, higher = more signal.
The subject of assay [4] is Fibrinogen (Alexa647-labelled). The experiment in a line: fibrinogen binders on compound microarrays, profiling panel, artefact control for SMM control-protein annotation, biochemical, small-molecule microarray, 635/667 nm fluorescence (AID 1131).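 Note: z-score merges 667 nm fluorescence with per-spot signal-to-noise over triplicate slides.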 The following applies: fibrinogen-A647 binding fluorescence, higher = more signal.
The target in assay [5] is Follistatin (Homo sapiens) (UniProt P19883). The experiment in a line: follistatin binders on small-molecule microarrays, primary screen, biochemical, small-molecule microarray, 635/667 nm fluorescence (AID 1132). The following applies: FST binding, 635 nm fluorescence, higher = more signal.
Chain of Follistatin (Homo sapiens) (P19883 whole entry, looked up): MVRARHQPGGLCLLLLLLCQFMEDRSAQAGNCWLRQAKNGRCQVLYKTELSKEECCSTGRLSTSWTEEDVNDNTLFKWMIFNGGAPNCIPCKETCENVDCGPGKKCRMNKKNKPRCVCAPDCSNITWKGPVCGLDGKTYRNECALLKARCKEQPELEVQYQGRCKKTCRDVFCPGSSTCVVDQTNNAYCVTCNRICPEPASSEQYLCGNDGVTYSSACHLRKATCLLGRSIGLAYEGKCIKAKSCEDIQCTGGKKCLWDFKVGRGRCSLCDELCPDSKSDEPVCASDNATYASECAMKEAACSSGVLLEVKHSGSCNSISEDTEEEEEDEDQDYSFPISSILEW
Assay [6] deals with Fibroblast growth factor 2 (Homo sapiens) (UniProt P09038). Description: FGF2 binders on small-molecule microarrays, primary screen, biochemical, small-molecule microarray, 635/667 nm fluorescence (AID 1133). The following applies: small-molecule microarray binding, FGF2, fluorescence 635/667; higher = more signal.
Chain of Fibroblast growth factor 2 (Homo sapiens) (P09038 whole entry, looked up): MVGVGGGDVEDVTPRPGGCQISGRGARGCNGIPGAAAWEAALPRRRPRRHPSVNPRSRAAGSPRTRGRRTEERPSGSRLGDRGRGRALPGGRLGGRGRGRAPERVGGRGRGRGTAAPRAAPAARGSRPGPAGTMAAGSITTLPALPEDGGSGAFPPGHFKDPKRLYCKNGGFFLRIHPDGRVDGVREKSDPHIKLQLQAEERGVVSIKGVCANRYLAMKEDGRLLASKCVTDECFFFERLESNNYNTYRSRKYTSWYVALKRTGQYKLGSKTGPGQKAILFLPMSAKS
Assay [7] is described as follows: mitochondrial membrane potential change in A549 cells, profiling panel, cell-based, JC-1 fluorescence, basal, 24 h, 100 nL (AID 1138).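 Note: A549 lung adenocarcinoma cells under basal conditions with no added stimulus; test concentration not given here.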 The following applies: higher = more signal.
In assay [8] the test system is Lefty1. Description: Lefty1 binders on small-molecule microarrays, primary screen, biochemical, small-molecule microarray, 635/667 nm fluorescence (AID 1139). Conditions: small-molecule microarray binding, fluorescence 635/667; higher = more signal.
Assay [9] deals with wheat germ agglutinin (Triticum aestivum), Alexa647-labelled. Description: wheat germ agglutinin binders on compound microarrays, profiling panel, artefact control for SMM control-protein annotation, biochemical, small-molecule microarray, 635/667 nm fluorescence (AID 1140).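 Note: score merges 667 nm feature emission with signal to noise over triplicate slides.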 The following applies: WGA-A647 binding, 635 nm fluorescence, higher = more signal.
The target in assay [10] is Luciferin 4-monooxygenase (Photinus pyralis) (UniProt P08659). The experiment in a line: firefly luciferase enzyme inhibitors, primary screen, biochemical, luminescence, purified enzyme, 2006 set (AID 1141).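 Note: cell-free assay with purified firefly luciferase at 100 ng per well in PBS; test concentration not given here.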 The following applies: SteadyGlo luminescence, 30 min, higher = more signal, called active from +8 up or from −8 down.
Chain of Luciferin 4-monooxygenase (Photinus pyralis) (P08659 whole entry, looked up): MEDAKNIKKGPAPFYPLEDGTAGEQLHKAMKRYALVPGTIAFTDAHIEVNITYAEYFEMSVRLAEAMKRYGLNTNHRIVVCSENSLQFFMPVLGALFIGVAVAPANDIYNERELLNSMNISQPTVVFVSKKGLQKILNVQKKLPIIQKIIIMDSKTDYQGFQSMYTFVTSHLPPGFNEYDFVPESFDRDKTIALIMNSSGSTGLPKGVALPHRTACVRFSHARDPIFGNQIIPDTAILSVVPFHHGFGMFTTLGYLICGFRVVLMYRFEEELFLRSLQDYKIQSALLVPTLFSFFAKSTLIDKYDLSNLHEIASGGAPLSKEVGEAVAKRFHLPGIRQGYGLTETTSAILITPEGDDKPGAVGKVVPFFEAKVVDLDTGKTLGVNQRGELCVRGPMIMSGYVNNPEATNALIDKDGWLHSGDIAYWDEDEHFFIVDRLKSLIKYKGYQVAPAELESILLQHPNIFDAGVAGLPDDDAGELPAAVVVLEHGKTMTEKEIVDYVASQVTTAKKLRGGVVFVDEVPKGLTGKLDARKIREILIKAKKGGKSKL
The test system of assay [11] is Wnt5a (protein binding on small-molecule microarray). The experiment in a line: Wnt5a binders on small-molecule microarray, primary screen, biophysical, 635/667 nm fluorescence (AID 1142).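 Note: fluorescence read at 667 nm with signal to noise per printed feature.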 The following applies: 635 nm fluorescence, higher = more signal.
Assay [12] in a line: cell viability in Huh7 cells, primary screen, cytotoxicity control for HCV replication inhibitor project, CellTiter-Glo luminescence, basal, 48 h (AID 1143).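 Note: Huh7 hepatoma cells carrying a hepatitis C replication reporter with no stimulus; test concentration not given here.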 Conditions: Huh7 HCV replicon, higher = more signal, called active from +8 up or from −8 down.
Assay [13] can be described thus: P. aeruginosa biofilm formation inhibitors, primary screen, PAO1 strain, BacTiter-Glo luminescence, LB-PBS (AID 1144). Conditions: 12 h, higher = more signal.
Assay [14] in a line: CREB reporter modulators without forskolin, primary screen, cell-based, PC12, CRE-LacZ reporter, unstimulated (AID 1145). The following applies: no forskolin, luminescence, 4.5 h, higher = more signal, called active from +8 up or from −8 down.
Assay [15] is described as follows: CREB reporter modulators under forskolin, primary screen, cell-based, PC12, CRE-LacZ reporter, forskolin-stimulated (AID 1146).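 Note: PC12 cells with 6xCRE LacZ reporter stimulated by forskolin 10 µM; beta-galactosidase reporter signal reflecting CREB driven transcription.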 The following applies: luminescence, 4.5 h, higher = more signal, called active from +8 up or from −8 down.
The target in assay [16] is Streptavidin (Streptomyces avidinii) (UniProt P22629). Description: streptavidin binders on small-molecule microarray, primary screen, artefact control for SMM compound annotation, biophysical, 635/667 nm fluorescence (AID 1147).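 Note: signal reflects streptavidin binding to arrayed compounds as a control protein.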 The following applies: streptavidin binding, higher = more signal.
Chain of Streptavidin (Streptomyces avidinii) (P22629 whole entry, looked up): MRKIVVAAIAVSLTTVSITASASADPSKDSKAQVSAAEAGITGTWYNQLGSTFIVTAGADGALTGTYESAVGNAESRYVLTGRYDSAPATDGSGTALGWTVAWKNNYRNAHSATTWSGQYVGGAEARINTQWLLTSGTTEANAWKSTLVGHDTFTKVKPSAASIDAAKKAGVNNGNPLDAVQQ
The nature of assay [17]: small-molecule binders of probe aInhba, primary screen, biochemical, small-molecule microarray, 635/667 nm fluorescence (AID 1148).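 Note: score merges 667nm spot fluorescence with signal-to-noise for antibody binding to printed compounds.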 Conditions: higher = more signal.
Assay [18] has as its target Torsin-1A (Homo sapiens) (UniProt O14656). Description: torsin A binders from cell lysate, primary screen, small-molecule microarray, wild-type, 635/667 nm (AID 1149). Conditions: COS7 hTOR1A-WT lysate, 635 nm fluorescence, higher = more signal.
For assay [19] the target is unchanged. Description: small-molecule binders of mutant TOR1A in lysate, primary screen, cell lysate, small-molecule microarray, COS7 lysate, 635/667 nm fluorescence (AID 1150).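 Note: score pools 667 nm emission and signal to noise measuring lysate protein binding.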 Conditions: COS7 hTOR1A mutant lysate, 635 nm fluorescence, higher = more signal.
Assay [20] has as its system Sonic hedgehog protein (Shh). The experiment in a line: small-molecule binders of Shh protein, primary screen, biochemical, small-molecule microarray, 635/667 nm fluorescence (AID 1151).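 Note: Shh protein binding to compounds spotted on small-molecule microarray slides; score combines spot fluorescence intensity with signal-to-noise across triplicate slides.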 Conditions: small-molecule microarray binding, 635 nm fluorescence; higher = more signal.

Chain of Torsin-1A (Homo sapiens) (O14656 whole entry, looked up): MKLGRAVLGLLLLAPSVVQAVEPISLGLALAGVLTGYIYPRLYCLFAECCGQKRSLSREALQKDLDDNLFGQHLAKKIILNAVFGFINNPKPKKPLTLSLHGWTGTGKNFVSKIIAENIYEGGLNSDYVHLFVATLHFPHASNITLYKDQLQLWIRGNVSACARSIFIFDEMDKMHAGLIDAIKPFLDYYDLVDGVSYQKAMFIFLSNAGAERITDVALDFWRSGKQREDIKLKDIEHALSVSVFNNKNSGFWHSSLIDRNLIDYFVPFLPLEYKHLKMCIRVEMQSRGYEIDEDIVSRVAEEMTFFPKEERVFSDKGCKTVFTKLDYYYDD
Chain of Focal adhesion kinase 1 (Homo sapiens) (Q05397 whole entry, looked up): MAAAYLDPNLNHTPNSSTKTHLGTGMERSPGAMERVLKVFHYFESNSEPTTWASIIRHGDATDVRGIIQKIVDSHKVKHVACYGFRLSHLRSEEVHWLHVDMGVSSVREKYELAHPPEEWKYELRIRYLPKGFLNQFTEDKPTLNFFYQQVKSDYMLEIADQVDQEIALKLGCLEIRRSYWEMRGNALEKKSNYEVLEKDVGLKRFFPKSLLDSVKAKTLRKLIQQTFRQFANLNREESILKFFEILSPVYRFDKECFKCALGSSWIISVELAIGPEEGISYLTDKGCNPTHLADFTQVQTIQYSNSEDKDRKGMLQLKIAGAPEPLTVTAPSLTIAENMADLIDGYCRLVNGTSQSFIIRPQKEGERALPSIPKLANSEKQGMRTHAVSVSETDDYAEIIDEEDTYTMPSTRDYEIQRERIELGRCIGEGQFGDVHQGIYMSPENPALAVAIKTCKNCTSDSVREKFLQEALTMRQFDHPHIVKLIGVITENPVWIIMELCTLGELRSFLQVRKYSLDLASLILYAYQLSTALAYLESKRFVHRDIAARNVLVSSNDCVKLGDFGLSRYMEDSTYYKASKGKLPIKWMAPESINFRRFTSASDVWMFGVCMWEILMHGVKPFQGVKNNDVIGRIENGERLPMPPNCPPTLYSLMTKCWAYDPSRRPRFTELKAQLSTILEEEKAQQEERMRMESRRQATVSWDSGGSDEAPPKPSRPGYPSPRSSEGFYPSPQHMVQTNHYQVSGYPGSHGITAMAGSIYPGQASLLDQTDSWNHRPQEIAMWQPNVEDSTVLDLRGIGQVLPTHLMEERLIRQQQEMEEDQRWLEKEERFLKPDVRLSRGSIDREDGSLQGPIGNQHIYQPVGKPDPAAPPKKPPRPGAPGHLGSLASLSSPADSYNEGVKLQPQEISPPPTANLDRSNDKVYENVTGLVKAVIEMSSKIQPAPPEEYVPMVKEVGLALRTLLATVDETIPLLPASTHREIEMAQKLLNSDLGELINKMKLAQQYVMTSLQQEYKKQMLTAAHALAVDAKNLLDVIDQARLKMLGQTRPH

With `CCOC(=O)[C@H](CC(C)C)NC(=O)CCC1CC(OC(=O)NCc2ccc3c(c2)OCO3)CC2(CCCC(COC(=O)NCC3CCCCC3)O2)O1` (stereo not given in full), the composite z-score in assay [1] is 1.18; in assay [2], 0.939; in assay [3] it was -0.217; in [4], -0.195; in assay [5], 1.18; in assay [6], 0.928. The composite z-score in assay [8] worked out at 1.63; in assay [9] it was 0.584; in assay [11] it was 0.222; in [16] it was 0.354; in [17], 0.0471; in assay [18], 0.0886. Moreover, the figures for the composite z-score in assay [19] and in [20] were 0.392 and 1.52, respectively. The z-score in assay [7] was 0.0853; in assay [10] it was 0.885 (inactive); in assay [12], -1.86 (inactive); in assay [13], -0.0968 (inactive); in assay [14], -0.0732 (inactive); in assay [15], 0.389 (inactive).

Take `CCOC(=O)NN=C1C[C@@H](O)[C@@H](O)[C@@H]2[C@@H]3C(=O)N([C@@H](C)c4ccccc4)C(=O)[C@@H]3CC[C@H]12`: the composite z-score in [1] was 0.236; in assay [2], 0.416; in assay [3], -0.35; in assay [4], 0.65; in assay [5], 0.285; in [6], 0.166. Also, the composite z-score was 0.246 in [8]; 0.152 in assay [9]; 0.0373 in [11]; -0.0822 in assay [16]; -0.0131 in assay [17]; 0.834 in assay [18]. The composite z-score was determined as 0.522 in assay [19] and 0.127 in [20]. For the same molecule, the z-score in [7] is -0.877; in assay [10] it was 0.846 (inactive); in [12] it was -0.339 (inactive); in [13], 0.627 (inactive); in assay [14], -0.115 (inactive); in assay [15], -0.174 (inactive).

Take `CC(CCN1CCCCc2nc(C)c(C)cc21)=NO[C@H](C)c1cn([C@H](CO)Cc2ccccc2)nn1`: the composite z-score in assay [1] was 0.566; in [2], -0.556; in [3], -0.0044; in assay [4], 0.339; in assay [5] it was 0.965; in assay [6], 1.01. Moreover, the composite z-score in assay [8] is 1.08; in assay [9], -0.154; in assay [11], 0.101; in assay [16], 0.0378; in assay [17], -0.256; in [18] it was 2.04. The figures for the composite z-score in assay [19] and in assay [20] were 0.164 and 1.32, respectively. In addition, the z-score in assay [7] was 0.0726; in assay [10] it was -1.09 (inactive); in assay [12], -1.11 (inactive); in assay [13] it was 0.0152 (inactive); in assay [14], 2.24 (inactive); in [15], 0.743 (inactive).

As for `COC(=O)[C@@H]1CC[C@H](C)[C@@H](c2ccc(C)cc2)N1C(=O)c1ccc(C=NO[C@@H](C)c2cn([C@H](CO)Cc3ccccc3)nn2)cc1`, the composite z-score in assay [1] was determined as 1.37; in [2], 1.13; in assay [3] it was 0.262; in [4] it was 0.648; in [5], 0.717; in assay [6] it was 1.16. The composite z-score in assay [8] is 1.23; in assay [9], 0.147; in [11], 0.408; in assay [16], 0.279; in assay [17] it was -0.024; in assay [18] it was 0.243. Further, the composite z-score in assay [19] stood at 0.634; in assay [20], 0.738. Also, the z-score in assay [7] is 1.04; in [10], -0.249 (inactive); in assay [12] it was -2.15 (inactive); in [13], 0.476 (inactive); in assay [14] it was 5.32 (inactive); in [15], -0.216 (inactive).

Regarding `CC(C)=CCCC(C)=CCON=C1C[C@@H](O)[C@@H](O)[C@@H]2[C@@H]3C(=O)N(c4ccc(F)cc4F)C(=O)[C@@H]3CC[C@@H]12`, the composite z-score in assay [1] was 0.0658; in [2], -0.167; in assay [3], 0.121; in assay [4], 0.89; in assay [5], 1.04; in assay [6], 0.393. For the same molecule, the composite z-score is 1.27 in assay [8]; 1.06 in assay [9]; 0.291 in assay [11]; 1.45 in assay [16]; -0.152 in [17]; 0.815 in assay [18]. For the same molecule, the composite z-score in assay [19] was -0.0827; in assay [20], 1.97. Besides, the z-score in assay [7] was -0.913; in [10], 1.03 (inactive); in assay [12], -1.52 (inactive); in assay [13], -0.665 (inactive); in assay [14] it was 1.24 (inactive); in assay [15] it was 0.671 (inactive).
